# Source: PubChem
# KB-3-1 cytotox – kills parental KB-3-1 adenocarcinoma cells; KB-3-1 viability, CellTiter-Glo ATP luminescence, 72 h; Potency, µM (titrated, usually from 46.1 µM), hits mostly cytotoxic; hit rate 1.4% among 400,000; AID 1347075; also: nearly all actives have a fitted effect of over 60% in size
#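 Cytotoxicity in the drug-sensitive parental line KB-3-1 was scored as loss of CellTiter-Glo luminescence following 72 h incubation with compound. Values come from curve fitting of normalized concentration-response data.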
# DT40 TDP1 CPT – DT40-hTDP1 cell growth loss with CPT; hit rate 12% among 420,000; chicken DT40 Tdp1-/-;hTDP1 cells + 20 nM CPT, ATP luminescence, 48 h; AID 686979; Potency, µM (doses to about 46.2 µM), for the others: top-dose activity change, negative = growth inhibition, usual class: inhibitors; also: nearly all actives have a fitted effect of over 55% in size
#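 Chicken DT40 Tdp1-/- cells stably complemented with human TDP1 were seeded at 400 cells/well in medium containing 20 nM camptothecin, exposed to pin-transferred compounds, and grown at 37 °C for at least 48 hr. Viability was read as ATP luminescence.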
# HT1080NT lethal – kills 2HG-producing HT-1080-NT fibrosarcoma cells; AID 686970; Potency, µM (doses to about 46.1 µM), without a hit: at the top dose activity, negative = less viability, most hits filed as cytotoxic; HT-1080-NT fibrosarcoma viability, CellTiter-Glo ATP luminescence, 48 h; hit rate 1.6% among 360,000;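 also: NT is the 2HG producing partner of a matched IDH1 knockdown line; 0% = DMSO-treated cells and -100% = media-only wells without cells; nearly all actives have a fitted effect of over 55% in size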
#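 Read-out is CellTiter-Glo luminescence after 10 minutes at room temperature, following 48 hours' compound treatment of HT-1080-NT cells (750 cells/well, RPMI, 5% FBS, 37 degrees C).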
# TDP1 cell noCPT – qHTS for Inhibitors of human tyrosyl-DNA phosphodiesterase 1 (TDP1): qHTS in cells in absence of CPT. DT40 Tdp1-/- hTDP1 cells, no CPT, ATP luminescence, 48 h. Potency, µM (series often up to 46.2 µM), for inactives: top-dose activity change, negative = growth inhibition, usual class: inhibitors. hit rate 15% among 420,000; also: nearly all actives have a fitted effect of over 55% in size
#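 A cellular qHTS used chicken DT40 cells lacking endogenous Tdp1 but carrying stably transfected human TDP1. Compounds were applied without camptothecin, and cell growth kinetics were judged by ATP-dependent luminescence after ≥48 hr.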
# KB-V1 cytotox – KB-V1 MDR subline cytotoxicity; KB-V1 MDR cells viability, CellTiter-Glo, 72 h; Potency, µM (highest dose often 46.1 µM), most hits filed as cytotoxic; hit rate 3.4% among 400,000; AID 1347076; also: nearly all actives have a fitted effect of over 60% in size
#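 Luminescent ATP read-out (CellTiter-Glo, 10 min) measures survival of drug-selected KB-V1 MDR cells after 72 h, 37 degrees C compound exposure. Medium: phenol-red-free DMEM, 10% FBS. Values from fitted concentration-response curves.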
# HT1080 IDH1KD tx – toxicity to HT-1080 IDH1 knockdown cells (counter line) | HT-1080 IDH1 knockdown viability, ATP luminescence, 48 h | Potency, µM (series often up to 46.1 µM), for inactives: top-dose activity, negative = toxicity, most hits filed as cytotoxic | hit rate 2% among 360,000 | AID 686971;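 also: 0% = DMSO wells and -100% = cell-free medium wells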
#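 Knockdown cells (IDH1KD HT-1080) received compounds 2 h after plating at 750 cells/well and were kept 48 h at 37 °C in 5% FBS RPMI. A CellTiter-Glo luminescence read gave % activity for curve fitting.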
# An asterisk follows results filed as active; i = inactive; ? = inconclusive; · = no result shown. An excerpt weighted towards active compounds, which were near 19% of everything screened. Calls follow the shape of the dose curve; as a rule, active = well fitted curve in the direction sought with a large enough effect; inconclusive = small, poorly fitted or top-dose-only effect, or another doubt; inactive = no such curve, though single readings can be large; an effect the other way counts as inactive or inconclusive. Unless noted, % is scaled to controls: 0 for no effect and ±100 for the full control effect; potency is read from the fitted curve at half-maximal effect.
SMILES,KB-3-1 cytotox,DT40 TDP1 CPT,HT1080NT lethal,TDP1 cell noCPT,KB-V1 cytotox,HT1080 IDH1KD tx
COc1ccc(CN(CCC(c2ccc3c(c2)OCO3)c2ccccc2OC)C(C)=O)cc1 (configuration not stated),·,?,·,20.6µM*,·,·
COc1ccc(NC(=O)C2(C)CCN2Cc2ccccc2Cl)cc1OC (configuration not stated),i,9.2µM*,-29.2%,8.2µM*,?,?
Nc1[nH]nc2ncc3cc4ccccc4nc3c12,?,18.4µM*,?,9.2µM*,?,?
COc1cccc(-c2ccc3c(c2)O[C@@H](CN(C)Cc2cncnc2)[C@@H](C)CN([C@H](C)CO)S3(=O)=O)c1,i,23.1µM*,0.7%,9.2µM*,i,0.2%
O=C(NCc1ccccc1)C(=O)NCC1COc2ccccc2O1 (configuration not stated),i,2.91µM*,16.4µM*,2.59µM*,5.17µM*,10.3µM*
CC(C)Cc1cc(C(=O)Nc2cc(C(F)(F)F)ccc2Cl)no1,i,8.1%,-0.9%,-12.8%,i,2.3%
O=C(COc1ccccc1-c1ccccc1)N/N=C/c1cccnc1,?,14.6µM*,?,13µM*,?,?
CCC/C(O)=C1\C(=O)CC(C)(C)CC1=Nc1ccc(OC)cc1OC,?,2.91µM*,?,2.06µM*,?,7.31µM*
Cc1ccc(N2C(=O)N3[C@H](c4ccc(Br)cc4)[C@@H]4C(=O)N(C(C)(C)C)C(=O)[C@@H]4[C@]3(C)C2=O)cc1,i,?,-4.0%,-7.4%,i,-12.3%
CN1C2=CC=CC=CC2=[N+](C)C12C([N+](=O)[O-])=CC(=[N+]([O-])[O-])C=C2[N+](=O)[O-] (configuration not stated),i,?,?,2.06µM*,i,2.06µM*
Cc1c(Cl)c([N+](=O)[O-])nn1CCCC(=O)Nc1cccc(Cl)c1,?,?,13.8%,?,18.4µM*,7.8%
CSc1ncc(C(=O)Nc2cccc(C)c2C)c(C)n1,?,-25.7%,-1.7%,-10.4%,i,10.0%
O=C(CCS(=O)(=O)c1ccccc1)Nc1ncc([N+](=O)[O-])s1,?,8.2µM*,20.6µM*,10.3µM*,?,16.4µM*
CCCCN(C)CCNC(=O)c1c2c(nc3ccccc13)C(=O)N(C1CCCCC1)C2,i,-21.2%,·,-27.9%,i,·
O=C(Cc1ccc(NC(=O)C2CCN(C(=O)C3CC3)CC2)cc1)Nc1cccc(C(=O)N2CCCCC2)c1,i,1.7%,17.5%,-10.2%,i,8.0%
O=C(Nc1cccc(C(=O)N2CCOCC2)c1)c1ccccc1Cl,i,-11.0%,-1.2%,-11.9%,i,-0.1%
C/C=C/c1ccc(OCCOCCNCc2ccccc2)c(OC)c1,i,?,?,18.4µM*,i,-29.5%
CCOC(=O)C1=C(C)N(C[C@@H]2CC[C@@H](Cc3ccc(-c4ccccc4)cc3)O2)C(=O)NC1c1cccc([N+](=O)[O-])c1 (some centres not stated),i,?,-9.8%,?,i,-7.4%
O=C(CC[C@H]1O[C@@H](n2ccc(=O)[nH]c2=O)[C@H](O)[C@@H]1O)NCC(c1ccccc1)c1ccccc1,i,-2.7%,12.8%,-15.6%,i,17.1%
COc1ccc(C2NC(=O)NC(C)=C2C(=O)OC2CCCC(C)C2)cc1 (configuration not stated),i,?,-13.9%,?,i,-16.1%
CCC(=O)NC(C)c1nc2ccccc2n1C (configuration not stated),i,3.5%,15.1%,-7.1%,i,16.3%
COc1ccc(C2=Nc3cccc4cccc(c34)N2)cc1,i,?,10.0%,16.4µM*,i,8.4%
COc1ccc(NC(=O)CCS(=O)(=O)c2ccc(OC)cc2)cc1,i,-26.9%,-1.3%,?,?,4.7%
NNC(=O)c1sc2nc(N3CCOCC3)c3c(c2c1N)CCCC3,i,-28.8%,-4.3%,?,i,-28.3%
Cc1c(C(=O)NCc2cccs2)oc2ccccc12,i,-10.8%,-19.1%,-3.8%,i,?
CC(C)CNS(=O)(=O)c1ccc(CCC(=O)N2CCN(Cc3ccc4c(c3)OCO4)CC2)cc1,i,13µM*,-4.8%,18.4µM*,?,-24.9%
